Data published in the supplement of paper PMC10849652.
Targets with a hit are over-represented here; the source holds about 8,800 in all. About 0.5% of all pairs of compound and target were hits. Unmarked numbers belong to inactive results.

Assays:
Assay in all cases: log2 fold change, soluble protein after heating vs DMSO (PISA); higher = thermal stabilisation; K562 lysate, 10 uM; active = over 0.2 and 3.5 SD of the protein, either way, in both replicates (recomputed)
erlotinib = compound: C#Cc1cccc(Nc2ncnc3cc(OCCOC)c(OCCOC)cc23)c1 [erlotinib]
Outline: (§1)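 Dounce homogenisation of K562 pellets in PBS pH 7.4 with 1 mM MgCl2 produced a crude extract, used at 1 mg/mL protein. Exposure to 10 μM compound lasted 30 min, and aliquots were then heated for 3 min across 48°C-58°C, pooled and brought to 0.5% NP-40 at 4°C. The supernatant after 21,000xg for 90 min was quantified by TMTpro 16plex LC-MS/MS with channel sums equalised. Duplicate values are given as log-two fold change in thermal stability relative to solvent controls.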

[1] = compound: C1=CC(=CC=C1C2=NC3=C(N2)C=C(C=C3)C(=O)N)OC4=CC=C(C=C4)Cl
Outline: as §1

[2] = compound: C1=CC=C(C=C1)C2=NC(=C(N2)C3=CC=NC=C3)C4=CC(=C(C=C4)Cl)O
Outline: as §1

IRAK-1-4 Inhibitor I = compound: C1COCCN1CCN2C3=CC=CC=C3N=C2NC(=O)C4=CC(=CC=C4)[N+](=O)[O-] [IRAK-1-4 Inhibitor I]
Outline: as §1

[3] = compound: CC(=O)c1cnc2ccc(-c3cc(Cl)c(O)c(Cl)c3)nc2c1N[C@H]1CC[C@H](CN(C)C)CC1
Outline: as §1

ralimetinib = compound: CC(C)(C)Cn1c(N)nc2ccc(-c3[nH]c(C(C)(C)C)nc3-c3ccc(F)cc3)nc21 [ralimetinib]
Outline: as §1

[4] = compound: CC(C)(O)CC(=O)NCCn1ccc2ncnc(Nc3ccc(Oc4cccc(C(F)(F)F)c4)c(Cl)c3)c21
Outline: as §1

[5] = compound: CC(C)C1=C2N=C(C=C(N2N=C1)NCC3=CC=CC=C3)NCCCCCCN
Outline: as §1

[6] = compound: CC1=C(C2=C(C=C1)C(=O)C3=CC=CC=C3N2CCCN)C
Outline: as §1

[7] = compound: CC1=C(C=C(C=C1)NC(=O)C2=CC(=CC=C2)C(C)(C)C#N)NC3=CC4=C(C=C3)N=CN(C4=O)C
Outline: as §1

[8] = compound: CC1=C(C=C(C=C1)NC(=O)C2=CC(=CC=C2)N(C)C)NC(=O)C3=CC=C(C=C3)O
Outline: as §1

[9] = compound: CC1=CC=C(C=C1)SC2=C3C=C(SC3=CN=C2)C(=O)N
Outline: as §1

[10] = compound: C/C(=N\NC(=O)C1=CC(=CC=C1)S(=O)(=O)N2CCOCC2)/C3=C(C=CC(=C3)Cl)O
Outline: as §1

[11] = compound: C1=CC2=C(C=CC(=C2)/C=C\3/C(=O)NC(=NCC4=CC=CS4)S3)N=C1
Outline: as §1

[12] = compound: C1=CC2=NC=CN=C2C=C1/C=C/3\C(=O)NC(=O)S3
Outline: as §1

[13] = compound: C1=CC=C2C(=C1)C3=NNC4=CC=CC(=C43)C2=O
Outline: as §1

ibrutinib = compound: C=CC(=O)N1CCC[C@@H](n2nc(-c3ccc(Oc4ccccc4)cc3)c3c(N)ncnc32)C1 [ibrutinib]
Outline: as §1

[14] = compound: CC1=C(C(CC(=O)N1)C2=CC=C(C=C2)C(F)(F)F)C(=O)NC3=C(C=C4C(=C3)C=NN4)F
Outline: as §1

[15] = compound: C1CCN(C1)C(=O)NC2=CC=CC(=C2)NC3=NC=C(C(=N3)NCCC4=CN=CN4)Br
Outline: as §1

[16] = compound: C1CN(CCC1(CC2=CC=C(C=C2)Cl)N)C3=NC=NC4=C3C=CN4
Outline: as §1

Chain of UniProt P30838 (P30838 whole entry, looked up): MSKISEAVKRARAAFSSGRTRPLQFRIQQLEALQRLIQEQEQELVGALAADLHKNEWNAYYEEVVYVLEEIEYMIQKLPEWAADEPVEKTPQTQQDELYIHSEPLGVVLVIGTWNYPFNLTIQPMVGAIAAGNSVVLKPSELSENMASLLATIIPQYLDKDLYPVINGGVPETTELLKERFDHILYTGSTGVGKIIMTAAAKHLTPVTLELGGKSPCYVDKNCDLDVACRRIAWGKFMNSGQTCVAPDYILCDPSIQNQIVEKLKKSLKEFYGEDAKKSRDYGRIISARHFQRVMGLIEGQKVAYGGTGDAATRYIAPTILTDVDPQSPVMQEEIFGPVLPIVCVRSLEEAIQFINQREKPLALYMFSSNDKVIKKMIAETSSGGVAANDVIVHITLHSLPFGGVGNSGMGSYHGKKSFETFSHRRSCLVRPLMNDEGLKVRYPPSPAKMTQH
Chain of UniProt Q9BT30 (Q9BT30 whole entry, looked up): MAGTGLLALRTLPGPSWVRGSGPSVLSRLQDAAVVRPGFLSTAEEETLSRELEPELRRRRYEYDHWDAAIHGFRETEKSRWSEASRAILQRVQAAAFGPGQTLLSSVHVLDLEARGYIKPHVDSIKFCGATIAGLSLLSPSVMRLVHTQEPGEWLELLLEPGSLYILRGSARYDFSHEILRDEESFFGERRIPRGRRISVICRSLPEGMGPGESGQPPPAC
Chain of UniProt P53396 (P53396 whole entry, looked up): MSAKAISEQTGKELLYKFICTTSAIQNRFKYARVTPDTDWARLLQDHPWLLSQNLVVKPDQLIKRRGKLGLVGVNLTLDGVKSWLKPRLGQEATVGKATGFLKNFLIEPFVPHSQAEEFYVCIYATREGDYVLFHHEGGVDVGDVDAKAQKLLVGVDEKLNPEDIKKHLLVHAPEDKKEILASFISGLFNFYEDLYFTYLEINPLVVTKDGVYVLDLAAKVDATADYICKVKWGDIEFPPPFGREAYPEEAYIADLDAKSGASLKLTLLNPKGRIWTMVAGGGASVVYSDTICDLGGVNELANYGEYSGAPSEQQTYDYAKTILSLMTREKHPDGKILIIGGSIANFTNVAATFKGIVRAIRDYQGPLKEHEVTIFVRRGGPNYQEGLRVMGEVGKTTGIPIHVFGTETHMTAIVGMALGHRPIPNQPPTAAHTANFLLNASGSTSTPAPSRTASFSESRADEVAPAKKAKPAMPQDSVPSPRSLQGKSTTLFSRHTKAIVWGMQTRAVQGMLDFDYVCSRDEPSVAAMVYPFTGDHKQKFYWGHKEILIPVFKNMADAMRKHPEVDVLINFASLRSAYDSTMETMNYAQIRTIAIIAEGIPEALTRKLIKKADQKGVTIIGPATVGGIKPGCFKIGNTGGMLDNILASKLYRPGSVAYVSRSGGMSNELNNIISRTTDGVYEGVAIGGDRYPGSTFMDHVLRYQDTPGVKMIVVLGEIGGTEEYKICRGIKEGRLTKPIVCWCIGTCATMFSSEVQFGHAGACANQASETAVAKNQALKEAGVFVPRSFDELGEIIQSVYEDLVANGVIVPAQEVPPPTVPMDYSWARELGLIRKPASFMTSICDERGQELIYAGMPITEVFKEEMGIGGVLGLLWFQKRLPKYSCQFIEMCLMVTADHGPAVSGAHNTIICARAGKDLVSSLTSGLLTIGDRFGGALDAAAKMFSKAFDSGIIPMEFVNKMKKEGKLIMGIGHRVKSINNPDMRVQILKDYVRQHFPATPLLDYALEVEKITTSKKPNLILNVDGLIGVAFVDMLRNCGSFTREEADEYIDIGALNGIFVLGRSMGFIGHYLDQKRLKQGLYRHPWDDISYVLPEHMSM
Chain of UniProt Q9BXX3 (Q9BXX3 whole entry, looked up): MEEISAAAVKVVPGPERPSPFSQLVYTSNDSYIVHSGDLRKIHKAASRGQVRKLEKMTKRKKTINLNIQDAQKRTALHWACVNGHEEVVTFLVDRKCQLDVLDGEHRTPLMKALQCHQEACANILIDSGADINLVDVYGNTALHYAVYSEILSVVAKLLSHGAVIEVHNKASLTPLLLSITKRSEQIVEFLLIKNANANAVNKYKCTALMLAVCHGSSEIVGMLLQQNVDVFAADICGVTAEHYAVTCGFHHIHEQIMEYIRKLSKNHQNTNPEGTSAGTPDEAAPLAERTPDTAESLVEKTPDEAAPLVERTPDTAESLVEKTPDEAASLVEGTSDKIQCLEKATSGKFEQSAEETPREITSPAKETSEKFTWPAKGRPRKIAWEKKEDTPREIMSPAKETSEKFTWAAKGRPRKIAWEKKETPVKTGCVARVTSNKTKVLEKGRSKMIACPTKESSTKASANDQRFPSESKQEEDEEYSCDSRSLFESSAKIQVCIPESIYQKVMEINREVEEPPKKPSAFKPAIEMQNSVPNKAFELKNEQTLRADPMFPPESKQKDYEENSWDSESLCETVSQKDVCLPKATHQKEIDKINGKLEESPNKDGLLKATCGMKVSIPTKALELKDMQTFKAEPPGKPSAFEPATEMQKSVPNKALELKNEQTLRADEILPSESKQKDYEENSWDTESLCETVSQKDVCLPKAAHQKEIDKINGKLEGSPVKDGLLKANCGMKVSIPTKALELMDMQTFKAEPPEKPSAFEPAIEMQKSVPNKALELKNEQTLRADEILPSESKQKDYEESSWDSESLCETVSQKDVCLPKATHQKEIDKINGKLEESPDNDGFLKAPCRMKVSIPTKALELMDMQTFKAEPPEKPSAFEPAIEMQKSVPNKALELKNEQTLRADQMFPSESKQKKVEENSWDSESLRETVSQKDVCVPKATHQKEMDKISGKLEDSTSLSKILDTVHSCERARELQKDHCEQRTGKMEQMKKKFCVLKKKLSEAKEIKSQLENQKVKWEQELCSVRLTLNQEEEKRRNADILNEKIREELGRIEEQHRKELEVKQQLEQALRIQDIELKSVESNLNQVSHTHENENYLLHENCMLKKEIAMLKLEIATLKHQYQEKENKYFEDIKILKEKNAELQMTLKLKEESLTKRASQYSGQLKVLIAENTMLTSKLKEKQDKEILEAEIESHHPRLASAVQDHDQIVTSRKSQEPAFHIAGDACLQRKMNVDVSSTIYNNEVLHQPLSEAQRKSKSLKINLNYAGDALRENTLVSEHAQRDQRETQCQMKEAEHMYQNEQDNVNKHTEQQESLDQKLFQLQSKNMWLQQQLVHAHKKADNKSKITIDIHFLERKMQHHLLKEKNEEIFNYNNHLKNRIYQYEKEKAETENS
Chain of UniProt Q6AI12 (Q6AI12 whole entry, looked up): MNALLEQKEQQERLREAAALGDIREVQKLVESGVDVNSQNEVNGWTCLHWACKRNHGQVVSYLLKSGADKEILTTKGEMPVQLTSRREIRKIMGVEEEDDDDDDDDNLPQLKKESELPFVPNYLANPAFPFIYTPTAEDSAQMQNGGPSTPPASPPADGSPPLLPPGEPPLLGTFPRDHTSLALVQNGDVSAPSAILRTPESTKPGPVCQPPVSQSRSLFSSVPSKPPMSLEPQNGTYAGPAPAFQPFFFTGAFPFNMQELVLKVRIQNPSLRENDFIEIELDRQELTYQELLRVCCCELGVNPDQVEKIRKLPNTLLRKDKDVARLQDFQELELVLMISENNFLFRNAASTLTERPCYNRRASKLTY
Chain of UniProt Q13155 (Q13155 whole entry, looked up): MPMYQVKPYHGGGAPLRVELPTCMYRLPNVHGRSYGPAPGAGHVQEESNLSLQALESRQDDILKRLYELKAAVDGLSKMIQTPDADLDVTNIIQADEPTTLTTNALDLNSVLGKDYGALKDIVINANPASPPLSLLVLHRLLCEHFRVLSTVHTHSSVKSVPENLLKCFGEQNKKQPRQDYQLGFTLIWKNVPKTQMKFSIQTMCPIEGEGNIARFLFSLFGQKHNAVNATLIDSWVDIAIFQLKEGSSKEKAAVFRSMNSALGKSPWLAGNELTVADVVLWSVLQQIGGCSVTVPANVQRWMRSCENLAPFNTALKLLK
Chain of UniProt P14621 (P14621 whole entry, looked up): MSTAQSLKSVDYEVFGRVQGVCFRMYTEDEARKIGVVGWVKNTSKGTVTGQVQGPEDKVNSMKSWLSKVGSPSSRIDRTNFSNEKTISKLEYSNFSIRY
Chain of UniProt P35611 (P35611 whole entry, looked up): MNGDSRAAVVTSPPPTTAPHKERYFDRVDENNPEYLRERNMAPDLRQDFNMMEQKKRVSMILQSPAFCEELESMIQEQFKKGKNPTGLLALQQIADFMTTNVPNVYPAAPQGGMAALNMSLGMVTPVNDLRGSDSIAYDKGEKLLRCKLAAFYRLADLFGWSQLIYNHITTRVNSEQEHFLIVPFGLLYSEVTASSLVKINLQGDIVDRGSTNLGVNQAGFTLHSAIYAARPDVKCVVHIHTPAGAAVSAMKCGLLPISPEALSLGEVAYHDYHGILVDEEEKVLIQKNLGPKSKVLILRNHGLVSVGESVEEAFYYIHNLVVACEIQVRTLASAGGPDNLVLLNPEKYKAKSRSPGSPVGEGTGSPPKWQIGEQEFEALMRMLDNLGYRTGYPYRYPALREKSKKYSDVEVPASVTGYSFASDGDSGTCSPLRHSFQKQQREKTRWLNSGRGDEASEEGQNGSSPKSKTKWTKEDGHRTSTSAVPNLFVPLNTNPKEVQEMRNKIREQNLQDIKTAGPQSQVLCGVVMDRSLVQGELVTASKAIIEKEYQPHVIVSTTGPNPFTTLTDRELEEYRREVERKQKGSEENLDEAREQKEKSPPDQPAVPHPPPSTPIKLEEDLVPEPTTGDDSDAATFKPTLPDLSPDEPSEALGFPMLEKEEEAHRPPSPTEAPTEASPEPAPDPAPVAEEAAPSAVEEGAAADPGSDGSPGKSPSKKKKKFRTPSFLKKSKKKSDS
Chain of UniProt Q9BQI0 (Q9BQI0 whole entry, looked up): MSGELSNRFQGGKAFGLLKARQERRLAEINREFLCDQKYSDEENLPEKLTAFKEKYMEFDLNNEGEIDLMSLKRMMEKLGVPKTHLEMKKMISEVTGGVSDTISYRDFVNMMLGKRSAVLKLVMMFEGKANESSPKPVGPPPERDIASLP
Chain of UniProt Q9P1F3 (Q9P1F3 whole entry, looked up): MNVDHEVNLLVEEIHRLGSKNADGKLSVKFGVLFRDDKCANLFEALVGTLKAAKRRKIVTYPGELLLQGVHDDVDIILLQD

Row | Target | log2 fold change (erlotinib) | log2 fold change [1] | log2 fold change [2] | log2 fold change (IRAK-1-4 Inhibitor I) | log2 fold change [3] | log2 fold change (ralimetinib) | log2 fold change [4] | log2 fold change [5] | log2 fold change [6] | log2 fold change [7] | log2 fold change [8] | log2 fold change [9] | log2 fold change [10] | log2 fold change [11] | log2 fold change [12] | log2 fold change [13] | log2 fold change (ibrutinib) | log2 fold change [14] | log2 fold change [15] | log2 fold change [16]
1 | ALDH3A1 (UniProt P30838) | 0.147 | 0.257 | 0.147 | 0.059 | -0.197 | -0.274 | -0.259 | 0.04 | 1.23 (active) | 0.432 | -0.001 | -0.119 | – | – | – | – | – | – | – | –
2 | ACYP2 (UniProt P14621) | -0.057 | 0.007 | -0.049 | -0.011 | 0.004 | 0.026 | -0.018 | 0.044 | – | -0.036 | 0.025 | 0.04 | 0.256 | -0.176 | 0.002 | -0.185 | 0.086 | 0.047 | – | –
3 | AMDHD2 (UniProt Q9Y303) | – | – | – | – | – | – | – | – | – | 0.014 | – | – | -0.527 (active) | 0.212 | – | -0.391 | – | – | – | –
4 | ALKBH7 (UniProt Q9BT30) | -0.169 | -0.02 | 0 | -0.04 | – | 0.116 | 0.09 | -0.085 | -0.012 | 0.077 | 0.019 | – | – | – | – | – | – | 0.256 | -0.033 | 0.027
5 | ANKRD10 (UniProt Q9NXR5) | 0.023 | -0.041 | 0.012 | -0.059 | -0.172 | 0.005 | 0.042 | -0.023 | 0.004 | -0.008 | 0.046 | -0.085 | 0.045 | 0.009 | 0.055 | -0.066 | -0.076 | 0.046 | – | –
6 | ADAM17 (UniProt P78536) | 0.021 | 0.017 | 0.044 | 0.04 | – | -0.012 | -0.032 | -0.056 | -0.029 | -0.013 | -0.027 | – | -0.013 | 0.023 | -0.023 | -0.115 | 0.037 | 0.16 | 0.052 | -0.093
7 | ANKRD30A (UniProt Q9BXX3) | – | – | -0.06 | -0.176 | 0.77 | 0.014 | 0.088 | – | 0.038 | -0.088 | 0.077 | -0.177 | – | – | 0.035 | – | -0.01 | 0.007 | 0.415 | 0.144
8 | ADK, A0A5F9ZH76 | – | – | – | – | 0.005 | – | – | – | – | – | – | 0 | – | – | 0 | – | 0.168 | -0.156 | – | –
9 | ABRACL (UniProt Q9P1F3) | -0.013 | 0.056 | – | – | -0.179 | – | – | 0.001 | 0.142 | 0.051 | – | 0.015 | – | – | 0.103 | – | 0.109 | -0.112 | – | –
10 | ARHGEF2 (UniProt V9GYF0) | – | – | 0.012 | 0.062 | 0.02 | -0.041 | -0.126 | – | -0.011 | – | 0.008 | -0.07 | -0.056 | -0.125 | – | 0.078 | – | -0.055 | -0.009 | -0.058
11 | ANKRD40 (UniProt Q6AI12) | 0.085 | 0.093 | 0.065 | -0.091 | – | 0.062 | 0.05 | 0.051 | -0.231 | 0.075 | 0.087 | – | -0.269 | -0.143 | 0.232 | -0.163 | 0.008 | 0.027 | 0.296 | 0.203
12 | ADD1 isoform 4 (UniProt P35611) | -0.016 | 0.011 | -0.081 | 0.093 | 0.003 | -0.104 | -0.356 | 0.056 | 0.004 | – | 0.017 | -0.341 | -0.059 | 0.089 | -0.088 | -0.025 | 0.214 | – | 0.028 | -0.009
13 | ACTG1 (UniProt K7EM38) | – | – | – | – | -0.044 | – | – | – | – | – | – | 0.152 | – | – | – | – | – | – | -0.162 | -0.155
14 | ALDH18A1 isoform 2 (UniProt P54886) | – | – | 0.092 | 0.046 | – | -0.308 | -0.245 | – | -0.378 | 0.03 | 0.19 | – | -0.298 | -0.142 | – | -0.05 | – | – | – | –
15 | AIF1L (UniProt Q9BQI0) | -0.035 | -0.008 | 0.012 | -0.049 | 0.032 | 0.029 | -0.003 | -0.105 | 0.159 | -0.014 | -0.005 | -0.013 | – | – | -0.014 | – | 0.169 | -0.012 | 0.329 | -0.008
16 | ACLY isoform 2 (UniProt P53396) | – | – | 0.012 | -0.053 | 0.028 | -0.022 | 0.07 | – | – | 0.018 | -0.008 | -0.01 | -0.122 | 0.002 | -0.018 | -0.034 | -0.015 | 0.008 | -0.027 | -0.029
17 | ALG3 (UniProt Q92685) | 0.19 | -0.12 | -0.016 | 0.019 | 0.03 | -0.007 | -0.032 | -0.278 | 0.014 | -0.024 | 0.042 | 0.03 | -0.117 | -0.037 | 0.056 | -0.182 | -0.163 | – | -0.103 | -0.037
18 | ABCC5 (UniProt O15440) | 0.059 | 0.057 | -0.112 | -0.067 | 0.012 | -0.216 | -0.145 | -0.015 | -0.094 | 0.019 | 0.187 | -0.019 | -0.581 | -0.028 | -0.127 | -0.248 | -0.109 | – | -0.038 | 0.072
19 | ANXA2 (UniProt H0YL33) | -0.153 | 0.088 | -0.027 | -0.031 | -0.167 | -0.076 | 0.129 | -0.353 | 0.025 | -0.211 | 0.005 | -0.144 | – | – | -0.108 | – | 0.235 | 0.033 | – | –
20 | ALG13 isoform 2 (UniProt Q9NP73) | – | – | – | – | – | – | – | – | – | – | – | – | – | – | – | – | – | 0.03 | – | –
21 | ABI1 isoform 6 (UniProt Q8IZP0) | – | – | – | – | -0.034 | – | – | – | – | – | – | -0.028 | – | – | – | – | – | – | -0.167 | 0.213
22 | ANKRD44 isoform 2 (UniProt Q8N8A2) | -0.034 | 0.002 | – | – | 0.067 | – | – | -0.026 | – | – | – | -0.029 | -0.035 | -0.083 | -0.016 | -0.257 | -0.131 | 0.075 | -0.059 | -0.032
23 | AIMP2 isoform 2 (UniProt Q13155) | – | – | 0.061 | 0.006 | 0.064 | 0.061 | -0.036 | – | – | 0.089 | 0.023 | 0 | – | – | 0.056 | – | -0.28 | – | – | –
